Assay outcomes (PubChem)
CRFR2-BP antag: antagonists of CRF-binding protein/CRF-R2 receptor complex; AID 588475; HEK293 CRF-R2/CRF-BP, CRF-induced calcium fluorescence; inhibition, % at 11.8 µM; 350,000 compounds, 0.59% hits;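 active = inhibition of the ligand-induced calcium signal above about 50% at the single tested concentration, limit read from the data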
Myeloid diff 2: myeloid differentiation induction. ER-HoxA9 myeloid progenitors, lysozyme-GFP differentiation, flow cytometry. calls only at 10 µM. 360,000 compounds, 1% hits;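 active = normalized GFP-positive differentiation at or above the plate's own cutoff, the solvent-only control mean plus 3 SD; inconclusive = no clear call, values can overlap the other calls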;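 note: cells exposed to compound for four days before flow analysis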
FAS TE block: blocks the thioesterase domain of human fatty acid synthase. recombinant FAS-TE, OMFH fluorogenic substrate, fluorescence endpoint. inhibition, % at 15 µM. 360,000 compounds, 0.67% hits;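 active = compounds whose normalised, plate-corrected inhibition of enzyme fluorescence in the single-dose primary screen is 50% or more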
NadD block: blocks S. aureus nicotinate mononucleotide adenylyltransferase. inhibition, % at 20 µM. 360,000 compounds, 0.78% hits. purified NadD enzyme, colorimetric absorbance read-out; in the data active = inhibition above about 26%
NRP1-CendR mod: NRP-1/CendR interaction modulation | O14786 | FAM-RPARPAR peptide binding to NRP-1, fluorescence polarization | 360,000 compounds, 0.85% hits | inhibition, % at 25 µM;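 active = inhibition or corrected inhibition above about 18%, plus a signal ratio from 0.5 to 1.5, limit read from the data, passing the limit was not always enough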
FAS-TE conf: FAS thioesterase (human) inhibition, confirmation; AID 624325; shares compounds with FAS TE block; inhibition, % at 15 µM; 2,300 compounds, 45% hits; recombinant FAS-TE, OMFH fluorogenic substrate, fluorescence;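 active = compounds inhibiting the enzyme by at least 50% at 15 µM in any one of the replicates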
Each line names hits and unclear results; the compound was inactive in the other large screens (follow-up assays come after a bar, where shown). The list is not random: actives were taken first. Their share in the collection is about 3.6%.

O=[N+]([O-])c1cccc(S(=O)(=O)Nc2cccc(-c3ccc(N4CCCC4)nn3)c2)c1	none
Cc1ccc2c(c1)[C@H]1[C@H](CO2)[C@H](c2ccccc2)[C@]2(C)C(=O)Nc3ccc(Br)cc3C(=O)N12	FAS TE block 95.7 | FAS-TE conf inactive
O=C(CCCN=C1NS(=O)(=O)c2ccccc21)OCC(=O)c1ccc(F)cc1	none
CC1(C(=O)Nc2ccc(Cl)c(Cl)c2)CCN1C(=O)CC1CCCC1 (stereo not drawn)	FAS TE block 62 (no result: CRFR2-BP antag) | FAS-TE conf 54
CCn1c(CNC(=O)COc2ccc(C(C)C)cc2)nnc1SCC(=O)Nc1cc(F)ccc1C	none
C[C@@H]1CCCCO[C@H](CN(C)C(=O)Nc2cccc3ccccc23)[C@@H](C)CN([C@H](C)CO)C(=O)c2cc(NC(=O)c3ccccc3)ccc2O1	FAS TE block 77.9 | FAS-TE conf inactive
Cc1ccc(S(=O)(=O)Nc2ccc3c(c2)C(=O)N([C@@H](C)CO)C[C@@H](C)[C@@H](CN(C)S(=O)(=O)c2ccccc2)OCCCC[C@H](C)O3)cc1	FAS TE block 79.4 | FAS-TE conf inactive
CC1(C)CC(=O)C2=C(C1)N(c1ccc(F)cc1)C(N)=C(C#N)C2c1cccs1 (stereo not drawn)	none
Cc1c(C(=O)Nc2ccccc2)sc2ncn(CC(=O)N3CCCCC3)c(=O)c12	none
Cc1ccc(Sc2nc(C)c([N+](=O)[O-])c(C)c2C#N)cc1	none
CCCCCCC(=O)Nc1nc(C)c(-c2csc(Nc3ccccc3OC)n2)s1	none
CCc1ccc(NC(=O)COc2ccc(F)cc2C(=O)c2cnn(-c3ccccc3)c2)cc1	FAS TE block 52.9 | FAS-TE conf inactive
COc1cccc(OCCNC(=O)c2cccc(OC)c2)c1	none
COc1ccc2[nH]c3c(c2c1)CCN1C(=O)C(CC(=O)NCCC2=CCCCC2)C[C@H](C(=O)N2CCOCC2)[C@@]31CCC1CCCC1 (stereo partly drawn)	FAS TE block 67 | FAS-TE conf 69
CC1(C)CC(=O)c2cc(NC(=O)c3ccc(F)cc3)c(=O)oc2C1	none
COc1ccc([N+](=O)[O-])cc1NC(=O)C(C)NNC(=O)c1cccc([N+](=O)[O-])c1 (stereo not drawn)	FAS TE block 56.2 | FAS-TE conf 52.6
Cc1cc(NC(=O)CN(C)CC(=O)Nc2ccc(Cl)c(C(F)(F)F)c2)no1	none
Cc1nc(Sc2ccc(Cl)cc2)c(C#N)c(C)c1[N+](=O)[O-]	FAS TE block 63.6 | FAS-TE conf inactive
C[C@@H]1CN([C@@H](C)CO)C(=O)c2cc(NC(=O)C3CCCCC3)ccc2O[C@@H](C)CCCCO[C@H]1CN(C)S(=O)(=O)c1ccc(Cl)cc1	FAS TE block 81.0 | FAS-TE conf inactive
O=C(N/N=C\c1cc([N+](=O)[O-])ccc1N1CCCC1)c1ccccn1	none
COc1ccc([N+](=O)[O-])cc1NC(=O)c1cn(-c2ccc(Cl)cc2)c(=O)c2ccccc12	FAS TE block 91.1 | FAS-TE conf inactive
C[C@@]12C(=O)NCC(=O)N1[C@@H]1c3cc(Br)ccc3OC[C@@H]1[C@@H]2c1ccccc1	none
CCCCN(CC)C(=O)c1ccc(Cl)c(Cl)c1	none
O=C(O)CCn1c(SCc2ccccc2)nc2ccccc21	none
N#Cc1ccccc1Sc1ccccc1C(=O)Nc1ccc(Br)cc1	FAS TE block 51 | FAS-TE conf inactive
Cc1ccc(N2C(=O)c3cccc4c(Oc5ccccc5[N+](=O)[O-])ccc(c34)C2=O)c(C)c1	FAS TE block 60.6 | FAS-TE conf inactive
Cc1ccc(S(=O)(=O)N2CCN(C(=O)COC(=O)c3cc([N+](=O)[O-])ccc3NCCO)CC2)c(C)c1	FAS TE block 71 | FAS-TE conf 74
COP(=O)(OC)c1nc(-c2ccc(C)cc2)oc1N1CCCCC1	none
COc1ccc(NC(=O)CN(c2ccc([N+](=O)[O-])cc2)S(=O)(=O)c2ccccc2)c(OC)c1	FAS TE block 69.5 | FAS-TE conf 68.3
CC(C)(C)c1ccc(C(=O)N2CCC(NC(=O)c3ccccc3)CC2)cc1	none
Cc1ccc(NC(=O)c2ccc(Cl)c(S(=O)(=O)Nc3c(C)n(C)n(-c4ccccc4)c3=O)c2)cc1Cl	FAS TE block 76.1 | FAS-TE conf inactive
Cn1c2ccccc2c2nnc(SCC(=O)Nc3cccc(C(=O)O)c3)nc21	none
CCOC(=O)C1CCN(Cc2cnc(Oc3ccc(N)cc3)s2)CC1	none
CC(OC(=O)c1cccc([N+](=O)[O-])c1)C(=O)N1CCc2ccccc21 (stereo not drawn)	FAS TE block 77.3 | FAS-TE conf 58.7
C[C@@]12C(=O)Nc3cc(Cl)ccc3C(=O)N1[C@H]1c3ccccc3OC[C@@H]1[C@@H]2c1ccccc1	FAS TE block 86.8 | FAS-TE conf inactive
O=C(/C=C/c1cccc([N+](=O)[O-])c1)N1CCN(c2ccccc2F)CC1	FAS TE block 56.3 | FAS-TE conf 42.1
CC(C)(C)n1nc2c(c1NC(=O)c1c(F)cccc1F)CS(=O)(=O)C2	none
COc1ccc(C(=O)N/C(=C\c2cn(S(=O)(=O)N(C)C)c3ccccc23)C(=O)NCCCn2ccnc2)cc1	FAS TE block 54.0 | FAS-TE conf inactive
CC(C)(C)c1ccc(CSc2ccc(S(=O)(=O)N3CCOCC3)cn2)cc1	FAS TE block 81.6 | FAS-TE conf 73.9
Cc1cccc(NC(=O)CNC(=O)CN2C(=O)NC(C)(CCC(C)C)C2=O)c1C (stereo not drawn)	none
O=C(CSc1nc2cc(Cl)ccc2c(=O)n1Cc1ccco1)Nc1ccc(S(=O)(=O)N2CCOCC2)cc1	FAS TE block 87.6 | FAS-TE conf inactive
COc1cc2c(cc1OC)C(c1ccc(-c3ccc(Cl)cc3Cl)o1)=NCC2	none
Cc1ccc(-c2nc(NC(=O)c3ccc(S(=O)(=O)N(CCC#N)CCC#N)cc3)sc2-c2ccccc2)cc1	none
CCCCOCCOC(=O)C1OC1(C)c1ccccc1 (stereo not drawn)	none
Cc1ccc(C(=O)CC2C(=O)N(c3ccccc3)C(=S)N2c2ccccc2)cc1 (stereo not drawn)	FAS TE block 52.8 | FAS-TE conf inactive
CN(C1CCCCC1)S(=O)(=O)c1ccc(SCC(=O)C(C)(C)C)nc1	FAS TE block 54 | FAS-TE conf inactive
CCC1CCCCN1S(=O)(=O)c1ccc(NC(=O)c2nc(S(C)(=O)=O)ncc2Cl)cc1 (stereo not drawn)	Myeloid diff 2 inconclusive, FAS TE block 60 | FAS-TE conf 66
CCCNC(=O)/C(=C/c1cn(S(=O)(=O)N(C)C)c2ccccc12)NC(=O)c1ccc(OC)cc1	FAS TE block 80.9 | FAS-TE conf 87.6
Cc1ccc(S(=O)(=O)c2nnn3c2nc(N2CCC(C(N)=O)CC2)c2ccccc23)cc1C	FAS TE block 53 | FAS-TE conf 61
CSC1=C(C#N)C(c2ccccc2Cl)C2=C(N1)c1ccccc1C2=O (stereo not drawn)	none
